Screening results: PubChem BioAssay, several laboratories
SKN-1 inh: suppressors of acrylamide-induced Pgst-4::GFP reporter in worms, primary screen, SKN-1 inhibitor project, whole organism, uHTS, GFP/RFP fluorescence ratio, strain VP596; C. elegans VP596 Pgst-4::GFP/RFP ratio, 24 h; inhibition, % at 21.8 µM; hit rate 0.49% among 360,000;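 active means interference check ratio from 0.5 to 1.5 plus GFP to RFP signal ratio inhibition reaching or exceeding a fixed threshold, cut at about 30% in these data, passing the limit was not always enough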
MEKK2 WT-MEK5: modulators of MEK5 binding to wildtype MEKK2, primary screen, biochemical, multiplex bead flow cytometry, Alexa488-MEK5; Mitogen-activated protein kinase kinase kinase 2 (Homo sapiens), Q9Y2U5; Alexa488-MEK5 binding to MEKK2 WT; actives lie on both sides; hit rate 1.1% among 290,000; binding response (% of control), % at 10 µM; in the data active means binding response below about 67% or above about 130%
MEKK2 mut-MEK5: MEK5 binding signal on mutant MEKK2 PB1, primary screen, biochemical, multiplex bead flow cytometry, Alexa488-MEK5; Alexa488-MEK5 binding to MEKK2 mutant; percent response, % at 10 µM; hit rate 0.35% among 290,000; in the data active means percent response above about 24%, passing the limit was not always enough
NRP1-CendR mod: modulators of CendR peptide binding to NRP-1, primary screen, biochemical, fluorescence polarization, uHTS; FAM-RPARPAR peptide binding to NRP-1; Neuropilin-1 (Homo sapiens), O14786; hit rate 0.85% among 360,000; inhibition, % at 25 µM;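 active means inhibition or corrected inhibition above about 18%, plus a signal ratio from 0.5 to 1.5, limit read from the data, passing the limit was not always enough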
MEKK3 PB1 HTS: modulators of MEKK3-MEK5 PB1 binding, primary screen, biochemical, wildtype MEKK3, multiplex bead flow cytometry, Alexa488-MEK5 | hit rate 1.4% among 290,000 | AID 1529, 2009 | binding response (% of control), % at 10 µM | Mitogen-activated protein kinase kinase kinase 3 (Homo sapiens), Q99759 | bead-based flow cytometry, Alexa488-MEK5 binding to MEKK3; actives lie on both sides; 0 = blocked by unlabeled MEK5, 100 = vehicle;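 active means binding response more than 3 SD above or below the average of its plate-row segment, actives on both sides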;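 further: Alexa488 bead fluorescence after subtracting the streptavidin-only scavenger bead signal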
Target sequence (Q99759 whole entry, looked up): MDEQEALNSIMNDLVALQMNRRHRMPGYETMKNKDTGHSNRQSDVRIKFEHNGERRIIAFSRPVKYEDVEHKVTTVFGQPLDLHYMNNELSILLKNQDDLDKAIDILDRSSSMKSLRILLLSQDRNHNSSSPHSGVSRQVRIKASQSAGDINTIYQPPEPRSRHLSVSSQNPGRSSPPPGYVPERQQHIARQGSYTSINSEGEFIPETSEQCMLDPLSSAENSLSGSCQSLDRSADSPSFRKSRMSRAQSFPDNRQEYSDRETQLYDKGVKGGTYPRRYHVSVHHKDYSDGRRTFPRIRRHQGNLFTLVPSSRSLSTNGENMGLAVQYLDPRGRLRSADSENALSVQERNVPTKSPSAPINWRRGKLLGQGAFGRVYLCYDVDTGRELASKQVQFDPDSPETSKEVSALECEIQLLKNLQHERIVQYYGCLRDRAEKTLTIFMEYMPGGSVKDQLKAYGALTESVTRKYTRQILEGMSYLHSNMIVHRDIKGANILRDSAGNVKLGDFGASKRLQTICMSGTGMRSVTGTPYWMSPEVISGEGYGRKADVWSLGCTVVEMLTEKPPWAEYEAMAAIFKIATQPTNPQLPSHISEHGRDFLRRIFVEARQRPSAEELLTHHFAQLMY
Each line names hits and unclear results; the compound was inactive in the other large screens; [ ] = remark or other dose. Sampled rows, rich in hits. Any-hit rate of the full collection: about 3.2%.

O=C(Nc1cccc(C(=O)N2CCOCC2)c1)c1ccc([N+](=O)[O-])cc1	NRP1-CendR mod 19
CC1(C(=O)O)CCN1C(=O)c1cccnc1Oc1ccccc1 (stereo not drawn)	none (no result: MEKK2 WT-MEK5, MEKK2 mut-MEK5, MEKK3 PB1 HTS)
Cc1ccc(S(=O)(=O)NCCN=Cc2ccc(N(C)C)cc2)cc1	MEKK2 WT-MEK5 61.0[inhibitor]
Clc1ccc(-c2csc(N/N=C/c3ccco3)n2)cc1	SKN-1 inh 91
CCc1cccc(NC(=S)N(CCCOC(C)C)C2CCN(C(C)=O)CC2)c1	none
CCOc1cc(C(c2c(O)nc(SC)[nH]c2=O)c2c(O)nc(SC)[nH]c2=O)ccc1O	NRP1-CendR mod 30 (no result: MEKK2 WT-MEK5, MEKK2 mut-MEK5, MEKK3 PB1 HTS)
COc1ccc([C@H]2C[C@@H](O)[C@H](n3cc(COC(=O)c4ccccc4)nn3)CN2C(=O)c2cccs2)cc1	none (no result: MEKK2 WT-MEK5, MEKK2 mut-MEK5, MEKK3 PB1 HTS)
Cc1ccc(-n2[nH]c(C)c(C=Nc3ccc4[nH]c(=O)[nH]c4c3)c2=O)cc1C	none
CCOc1ccc(NCc2cccn2-c2nnc(N3CCC(C(=O)NCCCN4CCCCC4CC)CC3)s2)cc1 (stereo not drawn)	MEKK2 mut-MEK5 24
COc1ccc(S(=O)(=O)NC(C)C(=O)NC2CC2)cc1C (stereo not drawn)	NRP1-CendR mod 28.2
CC(CNC(=O)CN1C(=O)COc2ccc(S(=O)(=O)N3CCCCC3)cc21)c1ccccc1 (stereo not drawn)	none
COCCCNC(=O)Cn1c(=O)n(CCCCCC(=O)Nc2ccccc2)c(=O)c2sccc21	none
CS(=O)(=O)Nc1cccc(C2=NN(S(C)(=O)=O)C(c3ccccc3)C2)c1 (stereo not drawn)	MEKK2 WT-MEK5 23
Cc1ccc(CN(Cc2cc3cccc(C)c3[nH]c2=O)C(=O)N(C)C)cc1	none
COc1cc(OC)nc(NC(=O)COC(=O)c2cccc(Cl)c2)n1	NRP1-CendR mod 32
COc1ccc(CNC(=O)c2ccccc2[N+](=O)[O-])cc1	NRP1-CendR mod 26.2
CC1(c2ccc3c(c2)OCCO3)NC(=O)N(CC(=O)Nc2ccccc2)C1=O (stereo not drawn)	none (no result: MEKK2 WT-MEK5, MEKK2 mut-MEK5, MEKK3 PB1 HTS)
CC(C)c1ccc(NC(=O)CCNC(=O)N2CC(=O)Nc3ccccc32)cc1	none
COc1ccc(C(=O)NNC(=O)CCC(=O)NNC(=O)c2ccc(OC)cc2)cc1	none
CC(=O)Nc1ccccc1C(=O)C(=O)O	NRP1-CendR mod 26.0
Cc1nc2cc(NC(=O)N3CCCC3)ccc2n1C	none
CCN1C(=O)/C(=C/C=C2/SCCN2C)SC1=S	SKN-1 inh 27.1
O=C(CNC(=S)N(CCCN1CCOCC1)Cc1cccs1)NCc1ccccc1	NRP1-CendR mod 34
CN(C)c1ccc(-c2csc(C(O)c3cccc(Cl)c3)n2)cc1 (stereo not drawn)	none (no result: MEKK2 WT-MEK5, MEKK2 mut-MEK5, MEKK3 PB1 HTS)
COc1ccc(CCNC(=O)COc2nsnc2N2CCOCC2)cc1OC	SKN-1 inh 40
CCC(C)N(C(=O)c1csnn1)C(C(=O)NC1CCCC1)c1ccccc1F (stereo not drawn)	none
O=C(NC1CCCCC1)c1cc(S(=O)(=O)N2CCCC2)ccc1Cl	NRP1-CendR mod 22.2
CN1CCCC(OC(=O)c2cc(Cl)cc(Cl)c2)C1 (stereo not drawn)	none
COc1cccc(-c2nn(C)c3sc(C(=O)NCc4ccc5c(c4)OCO5)cc23)c1	none
Cc1ccc(S(=O)(=O)/N=S(/C)c2ccccc2)cc1 (stereo not drawn)	NRP1-CendR mod 31.6
O=C(O)c1ccccc1NS(=O)(=O)c1ccc(NNC(=S)Nc2ccc(OC(F)F)cc2)c([N+](=O)[O-])c1	NRP1-CendR mod 26
CC1=NN(c2ccccc2)C(=O)C1=Cc1ccccc1	none (no result: MEKK2 WT-MEK5, MEKK2 mut-MEK5, MEKK3 PB1 HTS)
Cc1ccc(Cn2ccc(-c3cnc(-c4ccccc4)s3)n2)cc1	none
CC(C)(C)NC(=O)NC12CC3CC(CC(C3)C1)C2	NRP1-CendR mod 22.3
Nc1nc(Nc2ccc(Cl)cc2)n[nH]1	none
CCc1cc(C(=O)N2CCN(C(=O)c3ccccc3)CC2)sc1C	none (no result: MEKK2 WT-MEK5, MEKK2 mut-MEK5, MEKK3 PB1 HTS)
CC(=O)NCCNc1nc(NC(C)C)nc2ccsc12	NRP1-CendR mod 26 (no result: MEKK2 WT-MEK5, MEKK2 mut-MEK5, MEKK3 PB1 HTS)
NC(=O)c1ccccc1N=Cc1cccnc1	NRP1-CendR mod 33.0 (no result: MEKK2 WT-MEK5, MEKK2 mut-MEK5, MEKK3 PB1 HTS)
COc1ccc(N(CC(O)Cn2c3ccccc3c3ccccc32)S(=O)(=O)c2ccccc2)cc1 (stereo not drawn)	none
